Laboratory results taken from PubChem BioAssay (Tox21).
Results filed as inconclusive are left out. Where a call stands in place of a potency, no number is given. The source made the active and inactive calls. The call rests on the fitted dose curve; in most records, active means well fitted cell-killing curve with a large enough effect in the repeat runs; inconclusive means weak or mixed curves, or effect the other way; inactive means flat fitted curve, though single readings scatter.

test: qHTS assay to identify small molecule agonists of the constitutive androstane receptor (CAR) signaling pathway - cell viability counter screen (AID 1224836); conditions: HepG2-CYP2B6-hCAR viability, CellTiter-Fluor, 23 h, PK11195 added to every well; series mostly up to 92.4 µM; further: nearly all actives have a fitted effect of over 45% in size
From the text: U.S. Tox21 Program National Center for Advancing Translational Sciences [NCATS] NIH Chemical Genomics Center [NCGC] U.S. Environmental Protection Agency [EPA] National Institutes of Environmental Health Sciences [NIEHS] National Toxicology Program [NTP] U.S. Food and Drug Administration [FDA] Tox21 Assay Overview: The constitutive androstane receptor (CAR) is a nuclear receptor which regulates multiple drug metabolizing enzymes (DMEs) and transporters. Activating CAR will generally increase the transcription and subsequent translation of CYP2B6 and CYP3A4. These two DMEs represent about 50% of the drug metabolizing potential in the body. […] Recently, there have also been studies performed indicating CARs role in energy metabolism and cancer therapy. Therefore, inducing CARs activity could have a potential effect on diabetes and cancer. Identifying environmental toxins and compounds which modulate CAR, through the use of the Tox21 10K compound collection, will be an important step in determining the toxicity and potential therapeutic effects these factors will have on the human body. To differentiate true CAR agonists from cytotoxic substances, the assay is multiplexed with a cell viability assay.
Tox21 Assay Protocol Summary: A double-stable (hCAR and CYP2B6-2.2kb) transfected cell line, derived from human hepatoma (HepG2) cells, was utilized for the duration of the quantitative high-throughput screens. The HepG2-CYP2B6-hCAR cells were dispensed at 2500 cells/4 uL/well in 1536-well white solid bottom plates using a Multidrop Combi. After the assay plates were incubated at 37 C/5% CO2 for 4 hrs, 23 nL of compounds at 15 concentrations (from 5-48 columns) or positive control (from 1 to 4 columns) were transferred to the assay plates using a Pintool station. One uL of PK11195 (final concentration = 0.75 uM) was added, using a Flying Reagent Dispenser, inside each well. After a 23 hr incubation period at 37 C/5% CO2, 1 uL of CellTiter-Fluor reagent was added into each well of the assay plates using a Flying Reagent Dispenser. The fluorescence intensity in the plates was then measured using a ViewLux plate reader.

| SMILES | Potency |
| --- | --- |
| CCCCCCC(=O)O | inactive |
| N#CCC(=O)O | inactive |
| NC(=O)NC(N)=O | inactive |
| Brc1ccc(Oc2ccc(Br)cc2)cc1 | inactive |
| O=C(c1ccccc1)c1ccc(O)c(O)c1O | inactive |
| CC(C)(CO)CO | inactive |
| O=C1C(N(CO)C(=O)NCO)N(CO)C(=O)N1CO (stereo not given) | inactive |
| CCCCCCCCC(=O)O | inactive |
| CCCCC(CC)COC(=O)c1ccc(C(=O)OCC(CC)CCCC)cc1 (stereo not given) | inactive |
| CC/C(C)=N/O | inactive |
| O=C(Cl)c1ccc(C(=O)Cl)cc1 | inactive |
| O=C(O)Cc1c[nH]c2ccccc12 | inactive |
| CC(C)(C)NC[C@H](O)COc1nsnc1N1CCOCC1 | inactive |
| COc1c2ccoc2cc2oc(=O)ccc12 | inactive |
| NC1CCCCC1N (stereo not given) | inactive |
| Cc1ccc([N+](=O)[O-])cc1N | inactive |
| Cc1cc(CC(=O)O)n(C)c1C(=O)c1ccc(Cl)cc1 | inactive |
| Cc1ccc(C)c(S(=O)(=O)O)c1 | inactive |
| CCc1cccc(CC)c1N | inactive |
| CCN(CC)CCNC(=O)c1ccc(N)cc1 | inactive |

| SMILES | Potency |
| --- | --- |
| Cc1ncc(CO)c(CO)c1O | inactive |
| CCCCCC(C)=O | inactive |
| CC1(C)C(=O)N(Cl)C(=O)N1Cl | inactive |
| CCn1cc(C(=O)O)c(=O)c2cc3c(cc21)OCO3 | inactive |
| CCCCCCCCO | inactive |
| CC(C)=CCC/C(C)=C/C=O | inactive |
| O=Cc1ccc(CO)o1 | inactive |
| CC1(C)[C@@H](O[C@H]2O[C@H](C(=O)O)[C@@H](O)[C@H](O)[C@H]2O[C@@H]2O[C@H](C(=O)O)[C@@H](O)[C@H](O)[C@H]2O)CC[C@]2(C)[C@H]3C(=O)C=C4[C@@H]5C[C@@](C)(C(=O)O)CC[C@]5(C)CC[C@@]4(C)[C@]3(C)CC[C@@H]12 | inactive |
| CC(=O)c1nccs1 | inactive |
| O=C1CCCCCCCCCCC1 | inactive |
| CCc1cccc(O)c1 | inactive |
| Nc1cccc(C(F)(F)F)c1 | inactive |
| CCCCCCCCCCCC(=O)N(C)CC(=O)O | inactive |
| CC(=O)OCc1ccc2c(c1)OCO2 | inactive |
| Oc1ccc(Cc2ccccc2O)cc1 | inactive |
| Cc1cccc(C)c1[N+](=O)[O-] | inactive |
| O=C1OC(=O)c2c(Cl)c(Cl)c(Cl)c(Cl)c21 | inactive |
| CC(=O)Nc1ccc(CC(=O)O)cc1 | inactive |
| CO[Si](CCCNCCN)(OC)OC | inactive |
| CCCCCCCCCCCCCC(=O)O | inactive |
